The values below come from PubChem BioAssay (EPA / NIEHS).

Activity calls are given as the source filed them. Rule for the calls: active = hit-call score of the fitted dose curve at least 0.9, where 1 is the maximum; inactive = score below 0.9.

The nature of the assay: BSK_3C_TissueFactor: BioMAP Diversity Plus: 3C Assay for Tissue Factor Biomarker Activity (AID 2282997). The following applies: BioMAP 3C HUVEC, tissue factor biomarker readout; actives raise or lower the signal. Here is the method:
BSK_3C is a cell-based, multiplexed-readout assay that uses umbilical vein endothelium, a human vascular primary cell, with measurements taken at 24 hours after chemical dosing in a 96-well plate.BSK_3C_TissueFactor is an assay component measured in the BSK_3C assay. It measures Tissue Factor antibody related to regulation of gene expression using ELISA technology.Data from the assay component BSK_3C_TissueFactor was analyzed into 1 assay endpoint. This assay endpoint, BSK_3C_TissueFactor, was analyzed with bidirectional fitting relative to DMSO as the negative control and baseline of activity. Using a type of binding reporter, gain or loss-of-signal activity can be used to understand changes in the signaling as they relate to the gene F3. Furthermore, this assay endpoint can be referred to as a primary readout, because this assay has produced multiple assay endpoints where this one serves a signaling function. To generalize the intended target to other relatable targets, this assay endpoint is annotated to the cytokine intended target family, where the subfamily is coagulation factor.
The levels of cell surface (or secreted, indicated by the prefix "s") biomarker endpoints were measured by ELISA. Overt cytotoxicity to cells in confluent adherent cultures (all systems other than the BT system) was assessed by measuring total protein levels using sulforhodamine B (SRB) staining in parallel cultures at the time of biomarker measurements, indicated as SRB endpoints. For proliferation assays for adherent cell types, individual cell types are cultured at sub-confluence and relative cell numbers quantified by SRB staining at time points optimized for each system (48 h: 3C and CASM3C systems; 72 h: BT and HDF3CGF systems; 96 h: SAg system). SRB was performed by staining cells with 0.1% SRB after fixation with 10% TCA and reading wells at 560 nm.Viability and proliferation of PBMC (T cells) was quantified by Alamar Blue reduction for the SAg and BT systems. For PBMC viability (referred to as PBMC Cytotoxicity within the assay endpoint names), cells were plated (75,000/well in a 96-well plate) and then chemical samples added for 1 h before addition of activators, SEB and TSST-1 (20 ng/mL final concentration each). Cells were incubated for 90 h. Then, Alamar Blue (20 uL/well) (Invitrogen, Cat DAL1100) was added for 6 h, and the plates were read with a fluorescence microplate reader at 546/580 nm (excitation/emission). For PBMC proliferation, cells were plated and activated as above but incubated for only 16 h prior to addition of Alamar Blue. Plates were read after 6 h.
As to `CCCCCCCCCC=O`, the result was inactive.
The same measure, in the same setting: under `BrC1CCC(Br)C(Br)CCC(Br)C(Br)CCC1Br` (stereo not given) stands “inactive”; under `O=C(O)c1cn(C2CC2)c2cc(N3CCNCC3)c(F)cc2c1=O`, “inactive”; under `CC[Si](OC(C)=O)(OC(C)=O)OC(C)=O`, “inactive”.
Regarding `CNC[C@H](O)c1cccc(O)c1`, the result was inactive.
On to `O=C1OC2(c3cc(Br)c(O)c(Br)c3Oc3c2cc(Br)c(O)c3Br)c2c(Cl)c(Cl)c(Cl)c(Cl)c21`, for which the half-maximal activity concentration (AC50) – broadly, the concentration at which the activity in the assay is half-maximal – was 4.1 µM (active).
Take `O=C=NC1CCC(CC2CCC(N=C=O)CC2)CC1` (stereo not given): the concentration at half-maximal activity (AC50) was 3.97 µM (active).
With `CCCCCCCCC=O`, the outcome was inactive.
Same read-out and setting: under `CCc1c(C)cc(N)c(CC)c1N` stands “inactive”.
Turning to `Cc1ccc(O)c(C(C)(C)C)c1`, the concentration at half-maximal activity (AC50) was 36.7 µM (active).
As to `CC(=O)OCCC(C)CC(C)(C)C` (stereo not given), the result was inactive.
Still for that read-out and setting: under `CC(=O)Nc1ccccc1O` stands “inactive”; under `Nc1cc([N+](=O)[O-])ccc1O`, “inactive”; under `CCCCC(CC)COCCC#N` (stereo not given), “inactive”.
For `Cc1ccc(Nc2ccc(O)c3c2C(=O)c2ccccc2C3=O)cc1`, the AC50 was 1.13 µM (active).
`OC[C@H]1O[C@H](O[C@]2(CCl)O[C@H](CCl)[C@@H](O)[C@@H]2O)[C@H](O)[C@@H](O)[C@H]1Cl`: the outcome was inactive.
Same read-out and setting: as for `CN(CCOc1ccc(CC2SC(=O)NC2=O)cc1)c1ccccn1` (stereo not given), the entry is “inactive”; as for `Cc1cc(C2(c3cc(C)c(O)cc3C)OS(=O)(=O)c3ccccc32)c(C)cc1O`, “inactive”.
Regarding `CC(C)c1ccc(C(C)C)cc1`, the AC50 was 29.4 µM (active).
On to `CC(=O)/C=C/C1=C(C)CCCC1(C)C`, for which the result was inactive.
Same read-out and setting: under `Cc1ccc2n[nH]nc2c1` stands “inactive”.
The same measure, in the same setting: as for `CCC(=O)OCc1ccccc1`, the entry is “inactive”; as for `O=P(c1ccccc1)(c1ccccc1)c1ccccc1`, “inactive”.
As to `c1ccc2c(c1)c1cccc3ccc4cccc2c4c31`, the result was inactive.
The same measure, in the same setting: as for `CCn1c2ccccc2c2cc(N)ccc21`, the entry is “inactive”.
As for `C=C(C)C(=O)O[C@H]1C[C@@H]2CC[C@@]1(C)C2(C)C`, the half-maximal activity concentration (AC50) is 12.2 µM (active).
Regarding `CC(=O)[C@H]1CC[C@H]2[C@@H]3CC=C4C[C@@H](O)CC[C@]4(C)[C@H]3CC[C@]12C`, the outcome was inactive.
On the same count and under the same terms, under `C=CCOC(=O)CCC1CCCCC1` stands “inactive”; under `CCCCC(CC)COC(=O)/C=C\C(=O)OCC(CC)CCCC` (stereo not given), “inactive”.
The same measure, in the same setting: as for `CC(C)Oc1ccccc1O`, the entry is “inactive”; as for `Nc1cc([N+](=O)[O-])ccc1Cl`, “inactive”; as for `COc1cc(C=O)ccc1OC(=O)C(C)C`, “inactive”.
Still for that read-out and setting: under `CC(=O)O[C@]1(C(C)=O)CC[C@H]2[C@@H]3C[C@H](C)C4=CC(=O)CC[C@]4(C)[C@H]3CC[C@@]21C` stands “inactive”; under `COC(=O)c1ccc(C)cc1`, “inactive”.
`OC1OC[C@@H](O)[C@H](O)[C@H]1O` (stereo not given in full): the outcome was inactive.
Same read-out and setting: as for `c1ccc2sc(SN(C3CCCCC3)C3CCCCC3)nc2c1`, the entry is “inactive”.
Still for that read-out and setting: under `O=C(O)c1cn(-c2ccc(F)cc2)c2cc(N3CCNCC3)c(F)cc2c1=O` stands “inactive”.
On to `CC1CCC(C(C)CS)CC1S` (stereo not given), for which the half-maximal activity concentration (AC50) is 36.7 µM (active).
On the same count and under the same terms, under `CCCCC/C=C/C=C/C=O` stands 29.5 µM (active).
Turning to `C=C[Si](OCC)(OCC)OCC`, the result was inactive.
